About 83,000 compounds went through this panel and 20% of them were active in at least one assay; those are over-represented in the sample as a whole.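 Treatment: one concentration, 48 hours, 96-well format. Scoring: percent growth, with anything below 10 considered active.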 The source made the active and inactive calls.
Assays:
Assay in all cases: NCI-60 one-dose screen, 48 h (100 = growth as untreated, 0 = no growth, -100 = all killed)
Conditions in all cases: 10 µM unless noted
[1] = system: HCT-15 colon
[2] = system: HT29 colon
[3] = system: SNB-75 CNS
[4] = system: SNB-19 CNS
[5] = system: U251 CNS
[6] = system: PC-3 prostate
[7] = system: SK-MEL-5 melanoma
[8] = system: UACC-62 melanoma
[9] = system: LOX IMVI melanoma
[10] = system: SK-MEL-28 melanoma

Measured: growth

CC(=O)C(=Cc1ccc(C=C(C(C)=O)C(C)=O)cc1)C(C)=O
active: [1] -32.7% | [2] -60.5% | [5] -23.7% | [6] 2.43% | [8] -41.6% | [9] -97.8% | [10] -34.8%
inactive: [3] 73.1% | [4] 19.1% | [7] 72.8%

CCC(c1cccc(O)c1)C(CC)c1cccc(O)c1 (stereo not given)
inactive: [1] 49% | [2] 42% | [3] 42.7% | [4] 71.2% | [5] 45.5% | [6] 56.4% | [7] 32.3% | [8] 30.1% | [9] 57.8% | [10] 63.2%

CCCCCC(CCCCC)C(=O)O
inactive: [1] 98.2% | [2] 105% | [3] 89.9% | [4] 103% | [5] 85.5% | [6] 87.6% | [7] 117% | [8] 94.4% | [9] 110% | [10] 111%

CCOC(=O)/C(=C\c1ccc(-c2ccccc2)cc1)C(C)=O
inactive: [1] 94.5% | [2] 104% | [3] 88% | [4] 99.9% | [5] 103% | [6] 107% | [7] 98.7% | [8] 94.6% | [9] 98.4% | [10] 99.1%

CN(Cc1cnc2nc(N)nc(N)c2n1)c1ccc(C(=O)NC(CCC(=O)O)C(=O)O)cc1 (stereo not given)
inactive: [1] 26.4% | [2] 27.6% | [3] 59.6% | [4] 47.2% | [5] 35.7% | [6] 62.1% | [7] 23.3% | [8] 21.2% | [9] 13.2% | [10] 62.2%

C[n+]1c(/C=C/c2ccc([N+](=O)[O-])cc2)ccc2ccccc21
inactive: [1] 98.6% | [2] 104% | [3] 92.5% | [4] 108% | [5] 99.6% | [6] 90% | [7] 97.9% | [8] 95.6% | [9] 92.3% | [10] 121%

CC(C)c1ccc2nc3ccc(C(=O)NCCN4CCN(c5ccccc5)CC4)cn3c(=O)c2c1
inactive: [1] 44.5% | [2] 38.8% | [3] 60.4% | [4] 78.8% | [5] 38.2% | [6] 56.3% | [8] 62% | [9] 56.1% | [10] 69.7%
active: [7] -25.3%

Cc1c2ccccc2c(C)c2c1ccc1ccccc12
inactive: [1] 90.3% | [2] 92.9% | [3] 88.1% | [4] 103% | [5] 94.5% | [6] 83% | [7] 93.1% | [8] 80.5% | [9] 64.3% | [10] 92.8%

CN(C)c1ccc(C(=C2C=CC(=[N+](C)C)C=C2)c2ccc(N(C)C)cc2)cc1 (tested in a mixture with another compound)
active: [1] -74.7% | [2] -87.3% | [3] -97.3% | [4] -99.1% | [5] -95.8% | [6] -38% | [7] -99.3% | [8] -64.4% | [9] -89.2% | [10] -87%

CC(C)(C)CC(C)(C)c1ccc(OCCSC(=N)N)cc1
active: [1] 1.48% | [2] 2.71% | [9] 8.68% | [10] -72.7%
inactive: [3] 77.7% | [4] 87% | [5] 12.3% | [6] 72.2% | [7] 27.9% | [8] 66.5%

C=C(Cl)C(=NC(C)(C)C)Nc1ccccc1C
inactive: [1] 101% | [2] 37.6% | [3] 85.7% | [4] 95.3% | [5] 83.9% | [6] 77.3% | [7] 95.4% | [8] 59.7% | [9] 81.1% | [10] 98.4%

O=[N+]([O-])c1ccc2c(N=Nc3ccc4ccccc4c3O)c(O)cc(S(=O)(=O)O)c2c1
inactive: [1] 85.1% | [2] 104% | [3] 105% | [4] 79.7% | [5] 57.7% | [6] 77.2% | [7] 85% | [8] 79.4% | [9] 66.2% | [10] 98.8%

Reference: PubChem BioAssay (NCI)
